HPGD block: HPGD (human) dehydrogenase inhibition; purified HPGD, NADH fluorescence kinetic, PGE2 substrate; 4.3% of 150,000 active; Potency, µM, for inactives: at the top dose activity change, negative = inhibition, hits mostly inhibitors; note: potency is the fitted concentration of half-maximal effect
Target sequence (P15428 whole entry, looked up): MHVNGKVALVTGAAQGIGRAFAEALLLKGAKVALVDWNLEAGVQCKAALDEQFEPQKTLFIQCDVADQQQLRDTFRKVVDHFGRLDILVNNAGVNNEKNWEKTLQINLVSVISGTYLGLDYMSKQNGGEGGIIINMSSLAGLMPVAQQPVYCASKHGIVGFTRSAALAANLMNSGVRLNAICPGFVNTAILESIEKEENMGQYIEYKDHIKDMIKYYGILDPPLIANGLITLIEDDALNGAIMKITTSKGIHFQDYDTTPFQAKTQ
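20 nM HPGD preincubated 15 min at room temperature with compound in 50 mM Tris-HCl pH 8, 0.01% Tween 20. Started with 1 mM NAD+ and 30 uM prostaglandin E2; NADH fluorescence (360/450 nm) read 5 times over 30-s intervals, last minus first.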
PNC assembly inh: blocks assembly of the perinucleolar compartment; PC3M PTB-GFP, PNC prevalence imaging, 16 h; active compounds read low; activity change (PNC), negative = inhibition, % at 10 µM; 3.1% of 140,000 active; AID 2417;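 active = readout at or below -70, meaning at least 70% loss of cells showing the perinucleolar compartment, a nuclear body marking cancer cells; inconclusive = readout between -30 and a set limit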;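 note: plate controls were DMSO wells for no effect and camptothecin positive control wells for full effect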
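Read-out is percentage of cells bearing a perinucleolar compartment, from automated 20x imaging of fixed, Hoechst-stained PC3M PTB-GFP cells. Cells were seeded 4 h, then exposed 16 h to compound (23 nl of library stock) in duplicate plates.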
KDM4E inh: inhibitors of human JMJD2E histone demethylase; JMJD2E catalytic domain, FDH-coupled NADH fluorescence (FDH is formaldehyde dehydrogenase); Potency, µM (highest dose often 57.1 µM), for the others: at the top dose activity change, negative = inhibition, most hits filed as inhibitors; 1.6% of 230,000 active; AID 2147;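 note: potency is the fitted concentration of half-maximal effect; 0% = wells with enzyme and -100% = buffer wells without enzyme; nearly all actives have a fitted effect of over 50% in size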
Target sequence (B2RXH2 1-337 limits assumed): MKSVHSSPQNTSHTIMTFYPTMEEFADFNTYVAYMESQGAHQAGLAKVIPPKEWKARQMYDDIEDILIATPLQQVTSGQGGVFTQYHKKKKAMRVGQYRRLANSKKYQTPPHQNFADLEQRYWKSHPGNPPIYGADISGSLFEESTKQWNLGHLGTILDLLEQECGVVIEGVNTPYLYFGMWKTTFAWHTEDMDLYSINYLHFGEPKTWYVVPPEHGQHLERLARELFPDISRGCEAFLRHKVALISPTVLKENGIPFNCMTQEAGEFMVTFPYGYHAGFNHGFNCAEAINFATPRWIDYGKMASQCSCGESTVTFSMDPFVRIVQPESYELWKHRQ
ALDH1A1 block: inhibitors of human aldehyde dehydrogenase 1A1; AID 1030; P00352; Potency, µM (titrated, usually from 75.3 µM), for the others: top-dose activity, negative = inhibition, actives largely listed as inhibitors; Purified ALDH1A1, NADH fluorescence, propionaldehyde substrate; 7.3% of 220,000 active;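 note: potency is the fitted concentration of half-maximal effect; plate controls were no enzyme wells and a reference inhibitor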
* marks the source's active call; other numbers are inactive results; ? = inconclusive; nt = no result shown; [ ] = remark or other dose. An excerpt weighted towards active compounds, which were near 11% of everything screened. Unless noted, calls come from the whole dose curve; as a rule, active = well fitted inhibition curve with a large enough effect (not every such curve was filed as active); inconclusive = small, poorly fitted or top-dose-only effect, or another doubt; inactive = no such curve, though single readings can be large or run the other way. Unless noted, % is set by controls: 0 for no effect and ±100 for the full control effect.

SMILES	HPGD block	PNC assembly inh	KDM4E inh	ALDH1A1 block
NS(=O)(=O)c1ccc(NC(=S)Nc2ccn(Cc3cccc4ccccc34)n2)cc1	nt	nt	-1.7%	12.6µM*
Cc1ccc(NC(=O)/C=C/c2ccco2)nc1	-3.0%	-100.0*	-7.6%	6.1%
O=C1c2ccccc2C(=O)c2c1ccc1c(=O)n(C3CCCCC3)[nH]c21	14.1µM*	6.7	-10.4%	-10.9%
NC(=O)c1c(NC(=O)C2CCCO2)sc2c1CCCC2 (stereo not given)	8.91µM*	?	-2.7%	?
CC(C)(C)C(=O)Nc1cc(S(=O)(=O)N2CCCCC2)ccc1N1CCCCC1	nt	nt	1.9%	-0.7%
O=C1CCCCCC1C1(O)C(=O)Nc2ccccc21 (stereo not given)	-9.7%	-27.5	7.8%	-0.1%
CCc1c(C)sc(NC(=O)c2cc(C(C)C)on2)c1C#N	nt	nt	-7.1%	17.8µM*
CC(C)c1cc(=O)n2[nH]c(N)nc2n1	nt	nt	6.9%	21.4%
CC(C)Nc1ccc(Cl)cc1[N+](=O)[O-]	nt	nt	1.3%	nt
CCOC(=O)c1c(NC(=S)Nc2cccc(C)c2)sc2c1CC(C)(C)SC2	?	?	1.2%	3.98µM*
CSCC[C@H](NC(=O)[C@H](Cc1ccccc1)NC[C@@H](NC[C@@H](N)CS)C(C)C)C(=O)O	nt	nt	nt	-10.5%
O=C(N/N=C/c1ccsc1)c1cc(-c2ccncc2)nc2ccccc12	-8.1%	-113.8*	-4.3%	-8.9%
Cc1cc(NC(=O)CSc2n[nH]c(-c3cccs3)n2)no1	14.1µM*	?	12.1%	5.3%
CCOc1cc(C2CC(=O)NC(SCC)=C2C#N)ccc1O (stereo not given)	-2.0%	32.1	8.9%	-7.1%
O=C1C2C3C=CC(C3)C2C(=O)N1/N=C/c1cn(Cc2ccc(F)cc2)c2ccccc12 (stereo not given)	-8.6%	12.9	11.0%	25.1µM*
O=C(c1cnccn1)N1CCC[C@@]2(CCN(c3ccccn3)C2)C1	-12.3%	nt	nt	10.4%
CCc1cc(=O)oc2cc3occ(C)c3cc12	-8.8%	?	-1.3%	?
O=C(/C=C/c1cccs1)Nc1ccc(Br)cn1	-9.5%	?	6.6%	5.1%
COc1ccc(CN(C)C(=O)CCl)cc1	nt	nt	7.5%	0.501µM*
COc1ncc2nc(C)c(=O)n(C)c2n1	-16.8%	nt	nt	-10.7%
Cc1ccc(S(=O)(=O)NNC(=O)c2ccncc2)cc1	-1.6%	32.0	4.6%	3.2%
Cc1ccc(OCC(=O)c2cc(C)n(CC(F)(F)F)c2C)c([N+](=O)[O-])n1	nt	nt	-5.9%	20µM*
O=C1CCCC2=C1C(c1ccco1)Nc1ccc(C(=O)c3ccccc3)cc1N2 (stereo not given)	-28.4%	?	-24.0%	20µM*
NS(=O)(=O)c1ccc(NC(=O)c2cc(-c3cccs3)nc3ccccc23)cc1	?	-115.1*	?	?
O=C(c1ccccc1Br)N1CCN(c2ccc([N+](=O)[O-])c(N3CCOCC3)c2)CC1	nt	nt	-0.6%	7.94µM*
SMILES	HPGD block	PNC assembly inh	KDM4E inh	ALDH1A1 block
Cc1nnsc1C(=O)NNc1ccc(C(C)C)cc1	nt	nt	-18.6%	?
CCC(CC)C(=O)c1c[nH]c(C(=O)N2CCN(c3ccccc3F)CC2)c1	nt	nt	2.5%	5.6%
C=CCOC(=O)C1=C[C@@H](C2CCCCC2)C[C@@H](OCc2ccc(CO)cc2)O1	nt	nt	-7.0%	1µM*
N#CC1=C(N)N2C(=C(C#N)C13CCCCC3)SC1CCCCC12O (stereo not given)	-12.7%	?	3.7%	0.708µM*
CCOc1cc(CNCc2cccnc2)ccc1OCC(=O)NC(C)(C)C	nt	nt	7.4%	-21.7%
COc1ccc(S(=O)(=O)N(CC(=O)N2CCN(c3ccccc3OC)CC2)c2ccccc2)cc1	-21.0%	22.5	7.3%	7.08µM*
NNC(=O)CSCc1nc(-c2ccc(Cl)cc2)cs1	nt	nt	21.3%	0.708µM*
CC[C@H](CN(C)C)C(=O)c1ccco1	-7.2%	nt	nt	-3.4%[13.5 µM]
COc1cc(NC(C)CCCN)c2ncccc2c1 (stereo not given)	-5.5%	nt	?	-3.5%
CCN1C(=O)/C(=C\N2CCN(C(=O)c3ccco3)CC2)SC1=S	nt	nt	-2.6%	?
O=C(Cn1cnc2cc([N+](=O)[O-])ccc2c1=O)NCc1ccccc1	nt	nt	-25.0%	?
COc1ccc(C(=O)CSc2nnc(-c3cc4ccccc4cc3O)n2Cc2ccco2)cc1	-29.8%	-22.7	-19.0%	?
O=C(O)c1ccc(N2C(=O)CC(N3CCC(c4nc5ccccc5[nH]4)CC3)C2=O)cc1 (stereo not given)	nt	nt	4.1%	31.6µM*
N#CC(=C(\N)Sc1ccccc1N)/C(C#N)=C(/N)Sc1ccccc1N	8.91µM*	nt	-5.8%	nt
Cc1ccc2[nH]c(=O)c(CN(Cc3cccnc3)Cc3nnnn3CCN3CCOCC3)cc2c1	-21.2%	18.2	?	?
COC(=O)N/N=C/c1cc(C)n(-c2ccccc2)c1C	-7.2%	5.4	?	-10.4%
CC1=NN(c2ccccc2)C(=O)/C1=C/c1ccc[nH]1	-5.1%	-19.5	1.0%	-2.6%
O=C(COC(=O)CCCOc1ccc(Cl)cc1Cl)NCc1ccccc1	?	-2.6	-6.8%	3.2%
O=C1OCCC1Sc1nc2ccccc2c(=O)n1Cc1ccccc1 (stereo not given)	nt	nt	0.8%	?
Cc1nn(C)c(Oc2ccccc2)c1CCNS(=O)(=O)c1ccc(Cl)cc1	-1.7%	22.1	-1.4%	?
COC(=O)Cc1ccc(NC(=S)NCCSc2ccc(Cl)cc2)cc1	nt	nt	-21.6%	nt
O=C(NC(=S)N1CCCc2ccccc21)c1ccc([N+](=O)[O-])cc1	-19.9%	?	-14.7%	11.2µM*
O=C(c1ccc(CSc2nc3ccncc3[nH]2)cc1)N1CCCCC1	0.562µM*	33.6	-26.0%	25.1µM*
C/C(CC(=O)NC1CCCC1)=N\NC(=O)Cc1cccs1	-1.2%	-21.7	16.3%	4.4%
CCn1c(SCc2nc3sc(C(=O)O)c(C)c3c(=O)[nH]2)nnc1-c1ccc(Cl)cc1	nt	nt	-23.1%	14.1µM*
SMILES	HPGD block	PNC assembly inh	KDM4E inh	ALDH1A1 block
CCOC(=O)c1sc(N(Cc2ccccc2)C(=O)CSc2ncn[nH]2)nc1C	-25.9%	?	?	4.47µM*
O=C(Nc1cccc(S(=O)(=O)N2CCOCC2)c1)c1ccccn1	nt	nt	3.6%	nt
CCOCC(=O)Nc1cc([N+](=O)[O-])ccc1OC	nt	nt	2.0%	22.4µM*
Cc1nn(-c2ccccc2)c(Cl)c1C(=O)Nc1nnc(C2CCCC2)s1	-18.8%	-85.3*	-14.7%	2.82µM*
O=C(O)CSCCc1ccccc1	1.6%	nt	nt	11.6%[13.5 µM]
CCc1ccc(C(=O)/C=C/Nc2ccc(S(=O)(=O)Nc3onc(C)c3C)cc2)cc1	20µM*	6.1	-0.8%	?
COC(=O)c1ccc(C(NC(=O)OCc2ccccc2)/C(=C/[C@@H](C)C(=O)NCc2ccncc2)c2cccnc2)cc1 (stereo not given in full)	-10.7%	nt	15.4%	4.2%

High-throughput results deposited in PubChem by National Center for Advancing Translational Sciences (NCATS).
